The record followed here is paper PMC4552634, “A New Set of Chemical Starting Points with Plasmodium falciparum Transmission-Blocking Potential for Antimalarial Drug Discovery” (PLoS ONE, 2015).

Molecules are shown by their SMILES. The whole screen tested about 13,000 compounds, of which about 3,200 (25%) showed an effect of 50% or more. This is one part of the list.

The test system of the assay is P. falciparum stage V gametocytes. Also on record: BacTiter-Glo ATP luminescence viability of purified stage V gametocytes in 384-well plates, per cent inhibition versus DMSO. The following applies: 48 h, 5 µM; inhibitor.
Take `NC1=NC2(CCCCC2)N(Cc2ccc(Cl)c(Cl)c2)C(N)=N1` [TCMDC-136304]: the % Inhibition (usually the drop in the measured response relative to a control, in per cent) was -26.78%.
`CCc1c(CCNCCCC(C)CCNCCc2ccc(OC)c(OC)c2CC)ccc(OC)c1OC` (stereo not drawn) [TCMDC-132065]: the “% Inhibition” value amounted to 107.6%.
As for `c1cc2nc(CCCCCc3nc4ccc(C5=N[C@@H]6CCCC[C@@H]6N5)cc4[nH]3)[nH]c2cc1C1=N[C@@H]2CCCC[C@@H]2N1` [TCMDC-137237], the figure is -19.86%; as for `O=C(Nc1ccc(Cl)cc1)OCCn1nnnc1C(c1ccc(Cl)cc1)N1CCOCC1` (stereo not drawn) [TCMDC-124138], -11.24%.
As for `C[C@H](NC(=O)c1c(CN2CCC(N3CCCCC3)CC2)c(-c2ccccc2)nc2cc(O)ccc12)C1CCCCC1` [TCMDC-140408], the “% Inhibition” value is 25.99%.
The figure for `COc1ccc(CNc2nc(NCCc3ccccc3)c3cc(OC)c(OC)cc3n2)cc1OC` [TCMDC-132019] is 85.76%; for `CCCOc1ccc(OCCCON2C(N)=NC(N)=NC2(C)C)cc1` [TCMDC-131737] it is 9.517%.
As for `c1ccc(-c2[nH]ncc2Nc2ccnc3ccccc23)nc1` [TCMDC-138641], the figure is -8.718%; as for `COc1ccccc1C(=O)N1CCN(Cc2cccs2)CC1` [TCMDC-139297], 0.2209%; as for `CC(=NNC(=S)NC(c1ccccc1)c1ccccc1)c1ccccn1` [TCMDC-137894], -31.88%.
Consider `COc1ccc(C(C)Nc2nc(N)c3cc(OC)c(OC)cc3n2)cc1.Cl` (stereo not drawn) [TCMDC-131891], for which the “% Inhibition” value is recorded as 10.29%.
The figure for `CC(C)Cc1cn(-c2nc(-c3nc4ccccc4[nH]3)cs2)c2cc(Cl)ccc12` [TCMDC-132300] is -85.76%; for `CNS(=O)(=O)c1ccc2c(c1)nc(C1CCN(CC3CCC(NC(=O)/C=C/c4ccc(Cl)c(Cl)c4)CC3)CC1)n2C` (centres unmarked) [TCMDC-140374] it is 8.841%; for `CC(=O)Nc1ccc(C(=O)Nc2cccc(-c3ccc(-c4nc5c(C)cccc5[nH]4)cc3)c2)cn1` [TCMDC-136823] it is 57.24%.
As for `COc1cc2nc(NCc3ccc(S(N)(=O)=O)cc3)nc(Nc3ccc(Oc4ccccc4)cc3)c2cc1OC` [TCMDC-138256], the figure is 65.95%; as for `C=CCC(C)n1ncc2c3c(N)nc(N)nc3ccc21` (stereo not drawn) [TCMDC-137867], -15.57%.
The figure for `CN1CCc2ccc(NC(=O)Nc3ccc(-c4ccccc4)cc3)cc2C1` [TCMDC-133725] is -3.896%.
